# Laboratory results from the supplement of paper PMC9023506.
# Structures can show the parent of a compound that is named as a salt.
# System: Danio rerio larvae (5 dpf)
# Experiment: optomotor response to blue moving lines, difference vs DMSO (percentage points (treated minus DMSO)); higher = more of the behaviour than the DMSO vehicle control
# Settings: 10 µM; exposure time: 3 h pre-incubation + 3 h imaging
# Description: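 5-dpf wild-type zebrafish larvae were imaged in 96-well plates. They were treated with 190 Tocris FDA-approved drugs at 10 µM (1 µl/ml DMSO) for 3 h before and 3 h during imaging at 28.5 °C, 48 larvae per drug. Automated image analysis gave % time moving and optomotor responses. Values are drug group mean minus DMSO vehicle mean (n=844), in percentage points, for 10 behaviours.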
row,SMILES,optomotor response to blue moving lines
1,Cc1cccc([C@H](C)c2c[nH]cn2)c1C [Dexmedetomidine hydrochloride],-12.4
2,C=CCN1C[C@H](C(=O)N(CCCN(C)C)C(=O)NCC)C[C@@H]2c3cccc4[nH]cc(c34)C[C@H]21 [Cabergoline],-0.85
3,COc1cc2c(cc1OC)C1CC(=O)C(CC(C)C)CN1CC2 (configuration not stated) [Tetrabenazine],-7.81
4,CC(O)(CS(=O)(=O)c1ccc(F)cc1)C(=O)Nc1ccc(C#N)c(C(F)(F)F)c1 (configuration not stated) [Bicalutamide],-16.6
5,N[C@@H]1C[C@H]1c1ccccc1 [Tranylcypromine hydrochloride],13.5
6,O=c1[nH]c2ccccc2n1C1CCN(CCCC(c2ccc(F)cc2)c2ccc(F)cc2)CC1 [Pimozide],-7.76
7,CCN(C)C(=O)Oc1cccc([C@H](C)N(C)C)c1 [Rivastigmine tartrate],1.1
8,CC(C)C[C@H]1C(=O)N2CCC[C@H]2[C@]2(O)O[C@](NC(=O)[C@@H]3C=C4c5cccc6[nH]c(Br)c(c56)C[C@H]4N(C)C3)(C(C)C)C(=O)N12 [Bromocriptine mesylate],-29.3
9,COc1ccc(C(CN(C)C)C2(O)CCCCC2)cc1 (configuration not stated) [Venlafaxine hydrochloride],3.9
10,CC[C@@H](C(N)=O)N1CCCC1=O [Levetiracetam],6.19
11,CN1C[C@H](C(=O)N[C@]2(C)O[C@@]3(O)[C@@H]4CCCN4C(=O)[C@H](Cc4ccccc4)N3C2=O)C[C@@H]2c3cccc4[nH]cc(c34)C[C@H]21 [Dihydroergotamine mesylate],12.8
12,C=C1C[C@@H]2[C@H](CC[C@]3(C)C(=O)CC[C@@H]23)[C@@]2(C)C=CC(=O)C=C12 [Exemestane],-2.19
